# Results taken from PubChem BioAssay.
# For some assays here: Measured potencies and affinities stand elsewhere. The source made the active and inactive calls. Unless noted, how the calls were made is not given here.
# Columns and labels:
# [1] = antimalarial activity against Dd2 strain (AID 2302;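 active means growth inhibition above 50% at the single 2 µM test dose, taken to imply half-maximal potency below 2 µM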;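 further: 0% = DMSO untreated growth and 100% = chloroquine plus artemisinin killed control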); conditions: P. falciparum Dd2 in RBCs, LDH growth readout, 72 h; at 2 µM; active compounds read high
# [2] = HepG2 cytotoxicity, primary screen, cytotoxicity control for P. falciparum antimalarial project, cell-based, ATP luminescence (AID 2303;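 active means inhibition above 50%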;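 further: 0% = DMSO wells and 100% = digitonin-killed cells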); conditions: HepG2 viability, 24-48 h, at 10 µM, active compounds read high
# [3] = target: L-lactate dehydrogenase (Plasmodium falciparum (isolate CDC / Honduras)) (UniProt Q27743); test: PfLDH activity inhibition – cell lysate, 3D7 strain, counter-screen for P. falciparum growth inhibition project (AID 2304);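 further: 0% = vehicle and 100% = reference inhibitor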; conditions: P. falciparum 3D7 crude extract, LDH APAD/NBT absorbance; at 2 µM; active compounds read high
# [4] = inhibition of 3D7 malaria parasite growth – strain 3D7 (AID 2306);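 further: 0% = DMSO wells and 100% = chloroquine plus artemisinin control wells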; conditions: P. falciparum 3D7 erythrocytic growth, LDH absorbance, 72 h; at 2 µM; active compounds read high
# [5] = target: Calcium-dependent protein kinase 1 (Plasmodium falciparum (isolate 3D7)) (UniProt P62344); test: PfCDPK1 kinase inhibitors, biochemical, TCAMS library (AID 1159585; cut-off not given, nearly all actives have IC50 up to about 0.98 µM;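 further: inhibitors leave more ATP so luminescence rises with inhibition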); conditions: recombinant PfCDPK1, Kinase-Glo ATP depletion luminescence
# [6] = target: Plasmodium falciparum protein kinase 6 (PK6, PF3D7_1337100) (UniProt Q8IDW1); test: PfPK6 kinase inhibitors, biochemical, TCAMS library (AID 1159586); conditions: recombinant PfPK6, Kinase-Glo ATP depletion luminescence
# [7] = target: Protein kinase 7 (PK7), Plasmodium falciparum 3D7 (PF3D7_0213400) (UniProt Q7YTF7); test: inhibition of Plasmodium PK7 catalytic activity – biochemical, TCAMS antimalarial set, Kinase-Glo luminescence (AID 1159587); conditions: recombinant PfPK7, Kinase-Glo ATP depletion luminescence
# [8] = target: Calcium-dependent protein kinase 4 (Plasmodium falciparum (isolate 3D7)) (UniProt Q8IBS5); test: PfCDPK4 kinase inhibitors, biochemical, TCAMS library (AID 1159588; cut-off not given, nearly all actives have IC50 up to about 0.91 µM); conditions: recombinant PfCDPK4, Kinase-Glo ATP depletion luminescence
# Chain of Calcium-dependent protein kinase 4 (Plasmodium falciparum (isolate 3D7)) (Q8IBS5 whole entry, looked up): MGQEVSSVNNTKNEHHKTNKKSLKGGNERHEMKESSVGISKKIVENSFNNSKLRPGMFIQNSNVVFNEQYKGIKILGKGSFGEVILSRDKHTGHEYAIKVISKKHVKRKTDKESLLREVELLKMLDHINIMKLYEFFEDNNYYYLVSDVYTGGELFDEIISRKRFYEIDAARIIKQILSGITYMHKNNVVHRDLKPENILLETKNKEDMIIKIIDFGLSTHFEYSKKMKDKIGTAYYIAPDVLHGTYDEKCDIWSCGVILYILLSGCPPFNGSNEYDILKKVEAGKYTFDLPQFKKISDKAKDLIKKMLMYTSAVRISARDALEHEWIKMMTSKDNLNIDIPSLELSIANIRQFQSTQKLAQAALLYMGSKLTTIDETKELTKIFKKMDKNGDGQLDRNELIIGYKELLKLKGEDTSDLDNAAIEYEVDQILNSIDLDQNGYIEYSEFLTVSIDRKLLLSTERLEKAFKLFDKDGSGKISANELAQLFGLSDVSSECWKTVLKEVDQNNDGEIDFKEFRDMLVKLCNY
# Chain of Protein kinase 7 (PK7), Plasmodium falciparum 3D7 (PF3D7_0213400) (Q7YTF7 1-343): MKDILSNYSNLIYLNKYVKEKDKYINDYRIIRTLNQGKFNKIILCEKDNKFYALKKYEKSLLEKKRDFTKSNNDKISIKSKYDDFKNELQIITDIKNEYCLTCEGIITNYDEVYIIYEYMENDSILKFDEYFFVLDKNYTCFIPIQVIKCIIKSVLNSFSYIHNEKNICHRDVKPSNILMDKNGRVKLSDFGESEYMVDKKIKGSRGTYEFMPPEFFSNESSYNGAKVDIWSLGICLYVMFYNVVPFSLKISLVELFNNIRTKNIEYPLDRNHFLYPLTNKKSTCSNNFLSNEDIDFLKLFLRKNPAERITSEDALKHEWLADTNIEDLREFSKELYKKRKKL
# Chain of L-lactate dehydrogenase (Plasmodium falciparum (isolate CDC / Honduras)) (Q27743 whole entry, looked up): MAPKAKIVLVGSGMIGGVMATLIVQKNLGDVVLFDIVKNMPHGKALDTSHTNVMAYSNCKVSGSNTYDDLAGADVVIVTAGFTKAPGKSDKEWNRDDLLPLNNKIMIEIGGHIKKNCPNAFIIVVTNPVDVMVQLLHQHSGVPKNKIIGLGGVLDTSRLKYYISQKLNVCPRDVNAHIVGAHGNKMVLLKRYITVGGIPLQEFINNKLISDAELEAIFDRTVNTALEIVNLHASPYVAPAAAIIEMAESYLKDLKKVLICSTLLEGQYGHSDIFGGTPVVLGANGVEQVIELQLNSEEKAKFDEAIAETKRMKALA
# Chain of Plasmodium falciparum protein kinase 6 (PK6, PF3D7_1337100) (Q8IDW1 1-305): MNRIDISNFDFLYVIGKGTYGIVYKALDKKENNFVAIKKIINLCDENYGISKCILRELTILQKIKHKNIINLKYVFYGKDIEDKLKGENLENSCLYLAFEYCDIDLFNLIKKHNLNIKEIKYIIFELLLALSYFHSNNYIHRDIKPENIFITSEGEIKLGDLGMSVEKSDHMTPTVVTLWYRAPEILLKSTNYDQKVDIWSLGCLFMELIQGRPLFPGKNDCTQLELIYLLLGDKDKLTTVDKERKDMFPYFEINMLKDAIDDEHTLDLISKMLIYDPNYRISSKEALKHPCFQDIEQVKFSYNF
# Chain of Calcium-dependent protein kinase 1 (Plasmodium falciparum (isolate 3D7)) (P62344 whole entry, looked up): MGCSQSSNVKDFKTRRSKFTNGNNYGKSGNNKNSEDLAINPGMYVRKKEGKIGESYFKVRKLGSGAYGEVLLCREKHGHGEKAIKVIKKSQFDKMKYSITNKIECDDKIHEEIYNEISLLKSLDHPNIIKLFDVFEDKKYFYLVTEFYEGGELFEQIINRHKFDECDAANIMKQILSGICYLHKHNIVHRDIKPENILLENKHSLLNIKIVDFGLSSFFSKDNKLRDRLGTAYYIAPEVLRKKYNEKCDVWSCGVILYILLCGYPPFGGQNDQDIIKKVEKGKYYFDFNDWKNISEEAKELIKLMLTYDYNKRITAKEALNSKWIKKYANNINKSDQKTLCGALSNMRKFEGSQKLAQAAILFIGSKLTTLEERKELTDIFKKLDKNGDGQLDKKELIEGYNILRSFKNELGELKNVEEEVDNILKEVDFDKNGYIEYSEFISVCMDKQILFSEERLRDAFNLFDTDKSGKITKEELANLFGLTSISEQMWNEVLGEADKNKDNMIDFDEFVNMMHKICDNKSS
SMILES,growth inhibition [1],inhibition [2],inhibition [3],growth inhibition [4],outcome [5],outcome [6],outcome [7],outcome [8]
COc1ccc(CN(C)CCOc2ccc(NC(=O)c3cccc4c(=O)cc(-c5ccccc5)[nH]c34)cc2)cc1OC,44% (inactive),13% (inactive),-3% (inactive),98% (active),inactive,inactive,inactive,inactive
CC(Cc1ccc(NC(=O)COc2ccc(CC(C)NCCc3cccc(Cl)c3)cc2)cc1)NCCc1cccc(Cl)c1 (stereo not given),98% (active),100% (active),4% (inactive),105% (active),inactive,inactive,inactive,inactive
CCOc1ccc2c(NN=Cc3cccc(OC)c3OC)cc(C)nc2c1,85% (active),4% (inactive),3% (inactive),102% (active),inactive,inactive,inactive,inactive
CN1CCN(c2cc(NC(=O)Nc3cccc(Cl)c3Cl)ccc2Cl)CC1,21% (inactive),2% (inactive),2% (inactive),102% (active),inactive,inactive,inactive,inactive
CN(C)CCNCc1cccc(-c2cccc(-c3nc4ccccc4[nH]3)c2)c1,63% (active),7% (inactive),-3% (inactive),101% (active),inactive,inactive,inactive,inactive
CCOc1ccc2c(c1)N(C(=O)C=Cc1ccccc1)C(C)(C)c1ssc(=S)c1-2,77% (active),3% (inactive),-1% (inactive),83% (active),inactive,inactive,inactive,inactive
CCOC(=O)c1ccc(N(CCCN(CCCN(c2ccc(C(=O)OCC)cc2)S(=O)(=O)c2ccc(C)cc2)CCc2ccc(O)cc2)S(=O)(=O)c2ccc(C)cc2)cc1,74% (active),-11% (inactive),-1% (inactive),96% (active),inactive,inactive,inactive,inactive
C1=CN(Cc2ccccc2)C=CC1=C1C=Nc2ccccc21,69% (active),8% (inactive),-3% (inactive),90% (active),inactive,inactive,inactive,inactive
COc1ccccc1C(C)NCC(=O)Nc1cc(C(F)(F)F)ccc1Cl (stereo not given),85% (active),4% (inactive),-3% (inactive),97% (active),inactive,inactive,inactive,inactive
O=C(NCCCN1CCOCC1)c1csc(Nc2ccc(Cl)c(Cl)c2)n1,23% (inactive),5% (inactive),2% (inactive),92% (active),inactive,inactive,inactive,inactive
CN(C)Cc1ccc2cc(NC(=O)c3ccc(-c4ccc(Cl)cc4)cc3)ccc2c1,22% (inactive),21% (inactive),-3% (inactive),92% (active),inactive,inactive,inactive,inactive
CCC(C)(C)c1ccc(OCC(O)CN2CCCCC2)c(C(C)(C)CC)c1 (stereo not given),26% (inactive),14% (inactive),-9% (inactive),91% (active),inactive,inactive,inactive,inactive
CCCSc1nc2c(c(=O)n1CCc1ccccc1)C1(CCCC1)Cc1ccccc1-2,53% (active),46% (inactive),-4% (inactive),99% (active),inactive,inactive,inactive,inactive
COc1cc2nc(N3CCC(CNC(=O)c4ccc(-c5ccccc5)cc4)CC3)nc(N)c2cc1OC,92% (active),11% (inactive),-1% (inactive),93% (active),inactive,inactive,inactive,inactive
CCCCc1cc(O)c2c(c1)OC(C)(C)C=C2C1=CCN(Cc2ccccc2)CC1,3% (inactive),9% (inactive),-5% (inactive),98% (active),inactive,inactive,inactive,inactive
O=C(NC1CCCCCC1)[C@@H]1CCCN1C(=O)c1ccc(O)c(-c2ccc(Cl)c(Cl)c2)c1,98% (active),-2% (inactive),-7% (inactive),99% (active),inactive,inactive,inactive,inactive
COc1ccc(N2CCN(CCCCNC(=O)c3ccc(NC(=O)c4ccc(OC(F)(F)F)cc4)cc3)CC2)c(OC)c1,90% (active),36% (inactive),5% (inactive),101% (active),inactive,inactive,inactive,inactive
CCN1CCN(c2cc(C)c3cc(NC(=O)c4cc(OC)cc(OC)c4)ccc3n2)CC1,90% (active),0% (inactive),4% (inactive),102% (active),inactive,inactive,inactive,inactive
Cc1c(Cn2ncc(N3CCC(N)CC3)c(Cl)c2=O)cccc1NC(=O)Nc1ccc(-c2ccccc2)cc1,43% (inactive),19% (inactive),-1% (inactive),97% (active),inactive,inactive,inactive,inactive
Cc1c(Cn2nc(Cl)c(N3CCNCC3)cc2=O)cccc1NC(=O)Nc1ccc(-c2ccccc2)cc1,29% (inactive),96% (active),2% (inactive),80% (active),inactive,inactive,inactive,inactive

SMILES,growth inhibition [1],inhibition [2],inhibition [3],growth inhibition [4],outcome [5],outcome [6],outcome [7],outcome [8]
Cc1cc(N[C@@H](Cc2ccccc2)C(=O)NCCc2ccccc2)nc(NCCc2ccccc2)n1,57% (active),-4% (inactive),-2% (inactive),100% (active),inactive,inactive,inactive,inactive
COc1ccc2nc(C)cc(NN=Cc3cccc(Cl)c3)c2c1,100% (active),13% (inactive),7% (inactive),101% (active),inactive,inactive,inactive,inactive
COc1ccc2nccc(N3CCN(CCNCc4ccc5c(n4)NC(=O)CS5)CC3)c2c1,23% (inactive),18% (inactive),-2% (inactive),97% (active),inactive,inactive,inactive,inactive
N#Cc1ccc(-c2ccc(C(=O)NCC3CCN(CCN4CCC(c5ccc6c(c5OCC(N)=O)CCCC6)CC4)CC3)cc2)cc1,99% (active),56% (active),-7% (inactive),99% (active),inactive,inactive,inactive,inactive
COc1ccc(Nc2nccc(N3CCC(NC(=O)c4cccc(NC(C)=O)c4)C3)n2)cc1 (stereo not given),84% (active),-3% (inactive),-5% (inactive),92% (active),inactive,inactive,inactive,inactive
O=C(N[C@@H](Cc1ccccc1)[C@H](O)CNC1CCc2ccccc2C1)c1cc(C2CCCC2)cc(N2CCCC2=O)c1 (stereo not given in full),76% (active),23% (inactive),-4% (inactive),99% (active),inactive,inactive,inactive,inactive
C=CCNc1cc(-c2ccccn2)nc(-c2ccccn2)n1,79% (active),78% (active),-2% (inactive),94% (active),inactive,inactive,inactive,inactive
Cc1ccc(C2(CN3CCC(NC(=O)c4[nH]ncc4Cl)CC3)CCCCC2)cc1,96% (active),-11% (inactive),-3% (inactive),97% (active),inactive,inactive,inactive,inactive
CC(C)(C)c1ccc(NC(=O)c2ccc(CN3CCCN(CC4CCCCC4)CC3)cc2)cc1,64% (active),54% (active),-1% (inactive),99% (active),inactive,inactive,inactive,inactive
CCNCc1ccc(-c2cccc(-c3nc4ccccc4[nH]3)c2)cc1,18% (inactive),26% (inactive),4% (inactive),102% (active),inactive,inactive,inactive,inactive
O=c1[nH]c2ccc(Nc3nccc(NCCc4ccccc4)n3)cc2[nH]1,6% (inactive),-1% (inactive),3% (inactive),101% (active),inactive,inactive,inactive,inactive
NC(N)=Nc1nccc(NCc2ccccc2)n1,48% (inactive),95% (active),-1% (inactive),88% (active),inactive,inactive,inactive,inactive
N#Cc1cccc(C(=O)Nc2ccc(-c3cccc(CN4CCCC4)c3)cc2)c1,79% (active),15% (inactive),2% (inactive),101% (active),inactive,inactive,inactive,inactive
O=C1CCCN1CCCNCc1ccc(-c2ccc(-c3nc4ccc(F)cc4[nH]3)s2)cc1,91% (active),19% (inactive),0% (inactive),100% (active),inactive,inactive,inactive,inactive
O=C(CSc1nc(-c2ccccc2Cl)ns1)Nc1cccc(Cl)c1,89% (active),-8% (inactive),-4% (inactive),96% (active),inactive,inactive,inactive,inactive
Cc1cc(C(=O)Nc2ccc3c(c2)CCN3C2CCN(Cc3ccc(O)cc3)C2)no1 (stereo not given),86% (active),3% (inactive),-1% (inactive),95% (active),inactive,inactive,inactive,inactive
CC(C)(C)c1ccc(NC(=O)c2cccc(CN3CCCN(Cc4ccsc4)CC3)c2)cc1,3% (inactive),33% (inactive),-4% (inactive),96% (active),inactive,inactive,inactive,inactive
O=C(/C=C/c1ccc(Cl)c(Cl)c1)NCCCCCN1CCCC(CNS(=O)(=O)c2ccc(F)cc2)C1 (stereo not given),7% (inactive),56% (active),1% (inactive),91% (active),inactive,inactive,inactive,inactive
CCc1cn(C)c2c(N3CCCC3=O)cc(C(=O)N[C@@H](Cc3ccccc3)[C@H](O)CNC(C)(C)c3cccc(C(F)(F)F)c3)cc12,97% (active),22% (inactive),0% (inactive),97% (active),inactive,inactive,inactive,inactive
O=C(Nc1cccc(C(F)(F)F)c1)c1ccc(S(=O)(=O)NCC2CCCN2CC2CCCCC2)cc1 (stereo not given),3% (inactive),14% (inactive),-5% (inactive),98% (active),inactive,inactive,inactive,inactive
